What all share (test): NCI-60 one-dose screen, 48 h (100 = growth as untreated, 0 = no growth, -100 = all killed)
For test [1], the system named is T-47D breast. As to conditions: 10 µM unless noted.
The subject of test [2] is BT-549 breast. The note with it: 10 µM unless noted.
Test [3] concerns MDA-MB-435 melanoma. As to conditions: 10 µM unless noted.
The subject of test [4] is SW-620 colon. As to conditions: 10 µM unless noted.
Test [5] relates to MCF7 breast.
In test [6] the test system is HCT-116 colon. As to conditions: 10 µM unless noted.
The subject of test [7] is HCC-2998 colon. As to conditions: 10 µM unless noted.
Test [8] concerns KM12 colon. As to conditions: 10 µM unless noted.

Values joined by “and” are separate entries in the source; they are usually repeats but may differ in a detail not shown here. Equal entries are not always repeated. About 83,000 compounds went through this panel and 20% of them were active in at least one assay; those are over-represented in the sample as a whole.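 Step 1: grow cells in 96-well plates. Step 2: add test compound at a single concentration. Step 3: incubate 48 h. Step 4: record percent growth.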 Active and inactive are the calls of the source. The calls were made as follows: active = growth percent below 10; inactive = the rest.

For the compound `Cc1ccc([N+](=O)[O-])cc1Br`, the growth in test [1] is 89.1% (inactive); in test [2] it was 110% (inactive); in test [3], 85.6% (inactive); in test [4], 91.8% (inactive); in test [5] (10 µM unless noted), 97.6% (inactive); in test [6], 90.8% (inactive). Besides, the values for the growth in test [7] and in test [8] were 117% (inactive) and 103% (inactive), respectively.
Consider `O=C1C2=C(Nc3cc(Cl)ccc3N2)OC1c1c[nH]c2ccc(COc3ccccc3)cc12` (stereo not given), for which the growth in test [1] is 68.4% (inactive); in test [2], 26.7% (inactive); in test [3], 84.6% (inactive); in test [4], 85% (inactive); in test [5] (10 µM unless noted), 64.2% (inactive); in test [6], 72.4% (inactive). Moreover, the figures for the growth in test [7] and in test [8] were 83.7% (inactive) and 87.1% (inactive), respectively.
Turning to `Cc1cc2ccccc2c2cc3ccccc3cc12`, the growth in test [1] was 48% (inactive); in test [2], 93.7% (inactive); in test [3], 100% (inactive); in test [4], 90% (inactive); in test [5] (10 µM unless noted), 33.8% (inactive); in test [6], 93.8% (inactive). The figures for the growth in test [7] and in test [8] were 92.5% (inactive) and 82.1% (inactive), respectively.
Turning to `Clc1ccc2c(c1)N(C1CCCN(Cc3ccccc3)C1)c1ccccc1S2` (stereo not given), the growth in test [1] was 69% (inactive); in test [2], 61.2% (inactive); in test [3], 5.2% (active); in test [4], 22.6% (inactive); in test [5] (10 µM unless noted), 18.4% (inactive); in test [6], 12.1% (inactive). Also, the growth was 23% (inactive) in test [7] and 33.7% (inactive) in test [8].
Take `Nc1nc(N)c2cc(S(=O)(=O)c3ccccc3)ccc2n1`: the growth in test [1] was 72.7% (inactive) and 59% (inactive); in test [2], 81.4% (inactive) and 54.6% (inactive); in test [3], 33.5% (inactive) and 31% (inactive); in test [4], 21.8% (inactive) and 25.3% (inactive); in test [5] (10 µM unless noted) it was 40.2% (inactive) and 29.5% (inactive); in test [6], 16.3% (inactive) and 13.4% (inactive). In addition, the growth in test [7] is 30.6% (inactive); in test [8] it was 32.5% (inactive) and 28.7% (inactive).
Turning to `CCOc1ccc(/C=C\C(=O)O)cc1`, the growth is 122% (inactive) in test [1]; 125% (inactive) in test [2]; 107% (inactive) in test [3]; 101% (inactive) in test [4]; 95.2% (inactive) in test [5] (10 µM unless noted); 119% (inactive) in test [6]. Moreover, the growth was 109% (inactive) in test [7] and 106% (inactive) in test [8].
Regarding `OC(CC(c1ccccc1)c1cccc2ccccc12)(c1ccccc1)c1ccccc1` (stereo not given), the growth is 64% (inactive) and 81.8% (inactive) in test [1]; 88.4% (inactive) in test [2]; 96.9% (inactive) and 88.9% (inactive) in test [3]; 77% (inactive) and 80.9% (inactive) in test [4]; 79.1% (inactive) and 79.3% (inactive) in test [5] (10 µM unless noted); 58.9% (inactive) and 46.3% (inactive) in test [6]. For the same compound, the growth in test [7] was 98.9% (inactive) and 88.1% (inactive); in test [8], 89.2% (inactive) and 90.9% (inactive).
Take `N#Cc1ccc(/C=C/C(=O)c2ccccc2)cc1`: the growth was 88.3% (inactive) and 82.5% (inactive) in test [1]; 98% (inactive) and 96.5% (inactive) in test [2]; 84.4% (inactive) and 95.2% (inactive) in test [3]; 19.1% (inactive) and 1.04% (active) in test [4]; 3.73% (active) and 34.9% (inactive) in test [5] (10 µM unless noted); -97.4% (active) and -60.8% (active) in test [6]. For the same compound, the growth in test [7] is 110% (inactive) and 7.47% (active); in test [8] it was -47.9% (active) and 15.7% (inactive).
`C/C=C/C(=O)OCCCCCCCCCCCC`: the growth in test [1] is 90.8% (inactive); in test [2], 97% (inactive); in test [3], 115% (inactive); in test [4], 111% (inactive); in test [5] (10 µM unless noted) it was 102% (inactive); in test [6], 88.5% (inactive). The growth is 130% (inactive) in test [7] and 105% (inactive) in test [8].
As to `Cc1cc(Cl)nc(Nc2ccccc2)n1`, the growth in test [1] was 90.4% (inactive); in test [2] it was 108% (inactive); in test [3], 98% (inactive); in test [4], 104% (inactive); in test [5] (10 µM unless noted), 93.7% (inactive); in test [6], 93.1% (inactive). In addition, the growth in test [7] is 98.6% (inactive); in test [8], 97.8% (inactive).
For `CCOC(=O)c1ccncc1`, the growth is 95% (inactive) in test [1]; 109% (inactive) in test [2]; 107% (inactive) in test [3]; 104% (inactive) in test [4]; 97.9% (inactive) in test [5] (10 µM unless noted); 107% (inactive) in test [6]. The growth in test [7] and in test [8] was 105% (inactive) in each case.
`NC1=NC(c2ccccc2)N=C(Nc2ccccc2)N1` (stereo not given): the growth in test [1] is 98.4% (inactive) and 106% (inactive); in test [2], 74.5% (inactive) and 83.4% (inactive); in test [3], 18.2% (inactive) and 7.52% (active); in test [4], 84.4% (inactive) and 94.5% (inactive); in test [5] (10 µM unless noted), 13.7% (inactive) and 22% (inactive); in test [6], 59.9% (inactive) and 44.6% (inactive). The growth in test [7] was 93.6% (inactive); in test [8], 26.1% (inactive) and 51.7% (inactive).
Regarding `N#CC(=S)Nc1ccc(Cl)c(Cl)c1`, the growth is 13.2% (inactive) in test [1]; -4.25% (active) in test [2]; 6.5% (active) in test [3]; 19.6% (inactive) in test [4]; 5.23% (active) in test [5] (10 µM); -23.4% (active) and -100% (active) in test [5] (100 µM). The growth is 4.91% (active) in test [6], 20.2% (inactive) in test [7] and 2.62% (active) in test [8].

The record behind these values is PubChem BioAssay (NCI).
